Measurements from PubChem BioAssay (Tox21).
Records with an inconclusive call do not appear. Activity calls are given as the source filed them. Calls follow the shape of the dose curve; as a rule, active = well fitted curve in the direction sought with a large enough effect in the repeat runs; inconclusive = weak or mixed curves; inactive = no such curve, though single readings can be large; an effect the other way counts as inactive or inconclusive.

Legend:
[1] = qHTS RealTime-Glo MT Cell Viability Assay in HepG2 cells - 40 hour (AID 1224870); also: nearly all actives have a fitted effect of over 50% in size
Outline: (§1)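 HepG2 cells (600/well) mixed with RealTime-Glo MT reagent, settled 5 h at 37 C/5% CO2 before compound addition. Nonlytic NanoLuc luminescence from viable-cell prosubstrate reduction read repeatedly during 40 h treatment at 37 C.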

[2] = A CellTox Green Cytotoxicity Assay to monitor cytotoxicity in HEK293 cells - 40 hour (AID 1224871); also: nearly all actives have a fitted effect of over 45% in size
Outline: (§2)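 Each value comes from one timepoint of a single continuous run in which HEK293 cells with CellTox Green were exposed to compound for up to 40 h at 37 C, dye fluorescence rising with cell death.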

[3] = qHTS RealTime-Glo MT Cell Viability Assay in HepG2 cells - 8 hour (AID 1224873); also: nearly all actives have a fitted effect of over 55% in size
Outline: as §1

[4] = qHTS RealTime-Glo MT Cell Viability Assay in HEK293 cells - 40 hour (AID 1224874); conditions: RealTime-Glo luminescence; max response: active compounds read low; also: nearly all actives have a fitted effect of over 50% in size
Outline: (§3)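 qHTS format; HEK293 cells with NanoLuc/prosubstrate reagent, 37 C/5% CO2 for 5 h pre-dosing; compounds 23 nL in DMSO; luminescence at each time point reflects viable cells.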

[5] = A CellTox Green Cytotoxicity Assay to monitor cytotoxicity in HEK293 cells - 24 hour (AID 1224875); also: series mostly up to about 77 µM; nearly all actives have a fitted effect of over 45% in size
Outline: as §2

[6] = A CellTox Green Cytotoxicity Assay to monitor cytotoxicity in HepG2 cells - 16 hour (AID 1224876); also: nearly all actives have a fitted effect of over 45% in size
Outline: (§4)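 Continuous culture of HepG2 cells with a membrane-impermeant DNA dye; rising fluorescence marks dead cells. Compound exposure lasted up to 40 h at 37 C, with reads every 8 h from 0 h.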

[7] = A CellTox Green Cytotoxicity Assay to monitor cytotoxicity in HepG2 cells - 24 hour (AID 1224878); also: nearly all actives have a fitted effect of over 45% in size
Outline: as §4

[8] = A CellTox Green Cytotoxicity Assay to monitor cytotoxicity in HepG2 cells - 40 hour (AID 1224879); also: nearly all actives have a fitted effect of over 40% in size
Outline: as §4

[9] = qHTS RealTime-Glo MT Cell Viability Assay in HEK293 cells - 0 hour (AID 1224880)
Outline: as §3

[10] = A CellTox Green Cytotoxicity Assay to monitor cytotoxicity in HEK293 cells - 32 hour (AID 1224881); also: nearly all actives have a fitted effect of over 40% in size
Outline: as §2

[11] = A CellTox Green Cytotoxicity Assay to monitor cytotoxicity in HepG2 cells - 0 hour (AID 1224882); also: nearly all actives have a fitted effect of over 35% in size
Outline: as §4

[12] = A CellTox Green Cytotoxicity Assay to monitor cytotoxicity in HepG2 cells - 32 hour (AID 1224883); also: nearly all actives have a fitted effect of over 50% in size
Outline: as §4

[13] = A CellTox Green Cytotoxicity Assay to monitor cytotoxicity in HEK293 cells - 8 hour (AID 1224884); also: nearly all actives have a fitted effect of over 35% in size
Outline: as §2

[14] = qHTS RealTime-Glo MT Cell Viability Assay in HepG2 cells - 16 hour (AID 1224885); also: nearly all actives have a fitted effect of over 50% in size
Outline: (§5)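 Luminescence read-out: viable HepG2 cells reduce a prosubstrate to a NanoLuc substrate, giving a signal proportional to live cell number. Reads taken at 0, 8, 16, 24, 32 and 40 h of compound exposure at 37 C.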

[15] = qHTS RealTime-Glo MT Cell Viability Assay in HEK293 cells - 8 hour (AID 1224887)
Outline: as §3

[16] = A CellTox Green Cytotoxicity Assay to monitor cytotoxicity in HEK293 cells - 16 hour (AID 1224888); also: nearly all actives have a fitted effect of over 35% in size
Outline: as §2

[17] = qHTS RealTime-Glo MT Cell Viability Assay in HepG2 cells - 0 hour (AID 1224889); also: nearly all actives have a fitted effect of over 50% in size
Outline: as §5

[18] = qHTS RealTime-Glo MT Cell Viability Assay in HepG2 cells - 32 hour (AID 1224877); also: nearly all actives have a fitted effect of over 55% in size
Outline: as §5

[19] = qHTS RealTime-Glo MT Cell Viability Assay in HEK293 cells - 24 hour (AID 1224886)
Outline: (§6)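 Nonlytic real-time viability readout: viable cells convert prosubstrate to NanoLuc substrate, giving luminescence proportional to live cell number. HEK293, 600 cells/well, compound added after 5 h, continuous culture at 37 C.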

[20] = qHTS RealTime-Glo MT Cell Viability Assay in HEK293 cells - 16 hour (AID 1224872)
Outline: as §6
% is scaled to controls: 0 for no effect and ±100 for the full control effect.

C/C=C(\C)C#N
inactive: Potency [1] | Potency [2] | Potency [3] | max response [4] -3.01% | Potency [5] | Potency [6] | Potency [7] | Potency [8] | Potency [9] | Potency [10] | Potency [11] | Potency [12] | Potency [13] | Potency [14] | Potency [15] | Potency [16] | Potency [17]

CC(=O)Nc1c(I)cc(I)c(C(=O)O)c1I
inactive: Potency [1] | Potency [2] | max response [4] 7.77% | Potency [5] | Potency [6] | Potency [18] | Potency [7] | Potency [8] | Potency [9] | Potency [10] | Potency [11] | Potency [12] | Potency [13] | Potency [14] | Potency [19] | Potency [15] | Potency [16] | Potency [17]

OCCOc1ccc(OCCO)cc1
inactive: Potency [1] | Potency [2] | Potency [3] | max response [4] 19.3% | Potency [6] | Potency [18] | Potency [7] | Potency [8] | Potency [9] | Potency [10] | Potency [11] | Potency [12] | Potency [13] | Potency [14] | Potency [15] | Potency [16] | Potency [17]

CCc1ccc(O)c(OC)c1
inactive: Potency [1] | Potency [2] | max response [4] 4.24% | Potency [6] | Potency [18] | Potency [7] | Potency [8] | Potency [9] | Potency [10] | Potency [11] | Potency [12] | Potency [13] | Potency [14] | Potency [19] | Potency [15] | Potency [16] | Potency [17]

FC1(F)C(F)(F)C(F)(F)C2(F)C(F)(F)C(F)(F)C(F)(F)C(F)(F)C2(F)C1(F)F (centres undefined)
inactive: Potency [1] | Potency [2] | Potency [3] | Potency [6] | Potency [18] | Potency [7] | Potency [8] | Potency [9] | Potency [10] | Potency [11] | Potency [12] | Potency [13] | Potency [14] | Potency [19] | Potency [15] | Potency [16] | Potency [17]

O=S(O)CO
inactive: Potency [1] | Potency [2] | Potency [3] | max response [4] 10.1% | Potency [5] | Potency [6] | Potency [7] | Potency [8] | Potency [9] | Potency [10] | Potency [11] | Potency [12] | Potency [13] | Potency [19] | Potency [15] | Potency [16] | Potency [17]

CCCCCOC(=O)CCCCC
inactive: Potency [1] | Potency [2] | Potency [3] | max response [4] 7.06% | Potency [6] | Potency [18] | Potency [7] | Potency [8] | Potency [9] | Potency [10] | Potency [11] | Potency [12] | Potency [13] | Potency [14] | Potency [19] | Potency [15] | Potency [16] | Potency [17]

OC(CCN1CCCCC1)(c1ccccc1)C1CC2C=CC1C2 (centres undefined)
inactive: Potency [1] | Potency [20] | Potency [3] | Potency [5] | Potency [6] | Potency [18] | Potency [7] | Potency [8] | Potency [9] | Potency [10] | Potency [11] | Potency [12] | Potency [13] | Potency [14] | Potency [19] | Potency [15] | Potency [16] | Potency [17]
